Reference: PubChem BioAssay (NCATS)
Inconclusive results are not listed. Active and inactive are the calls of the source. Calls come from the whole dose curve; as a rule, active = well fitted curve in the direction sought with a large enough effect; inconclusive = small, poorly fitted or top-dose-only effect, or another doubt; inactive = no such curve, though single readings can be large; an effect the other way counts as inactive or inconclusive.

What was measured:
[1] = qHTS of pediatric cancer cell lines to identify multiple opportunities for drug repurposing: Primary screen for NB1643 cells (AID 1347099); note: nearly all actives have a fitted effect of over 50% in size
Summary of the method: (§1)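 Luminescence from CellTiter-Glo served as readout of metabolically active cells after 48 h compound exposure. Titrations: MIPE 11-point, from 0.78 nM; NPC 8-point, from 0.59 nM (final). Concentration-response curves came straight from the primary screen.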

[2] = qHTS of pediatric cancer cell lines to identify multiple opportunities for drug repurposing: Primary screen for LAN-5 cells (AID 1347100)
Summary of the method: (§2)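 Cells (500-1,000/well) in growth media were settled 5 h at 37 degrees C, then given compounds for 48 h. Viability was read as CellTiter-Glo luminescence. Primary runs used MIPE at 11 points (0.78 nM-46 µM) and NPC at 8 points (0.59 nM-46 µM); follow-ups used 11 points.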

[3] = qHTS of pediatric cancer cell lines to identify multiple opportunities for drug repurposing: Primary screen for BT-12 cells (AID 1347101); note: nearly all actives have a fitted effect of over 25% in size
Summary of the method: (§3)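 Cells (500-1,000/well) rested 5 h, then received compounds for 48 h; metabolically active cells were measured by CellTiter-Glo luminescence. Final concentrations spanned up to 46 µM (MIPE, 11-point) or 0.59 nM-46 µM (NPC, 8-point) in primary screens, 11-point in follow-ups.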

[4] = qHTS of pediatric cancer cell lines to identify multiple opportunities for drug repurposing: Primary screen for Rh18 cells (AID 1347102); note: nearly all actives have a fitted effect of over 65% in size
Source text: Drug repurposing or repositioning has been offered as a strategy for drug development in oncology programs. This approach has special potential for childhood cancers and other rare or orphan diseases, where the expected return on new drug development has been a disincentive to pharmaceuticals.
In this project we exploit the poly-pharmacology of drugs to discover new indications via phenotypic screening of a panel of 19 well-characterized cell lines derived from solid tumors seen in children and adolescents. The goal is to identify approved drugs with previously unrecognized anticancer properties that has the potential to reveal new mechanisms and biological processes involved in carcinogenesis or drug resistance. We employed a titration-based paradigm (quantitative high-throughput screening or qHTS), where all compounds were tested at multiple concentrations for their effect on cell viability. […] We screened the NIH Chemical Genomics Center (NCGC) Pharmaceutical Collection (NPC) and Mechanism Interrogation Plate (MIPE) small molecule collections of approved and investigational compounds against these cell lines; and measured metabolically active cells after 48 hours of compound treatment as a proxy for cell viability. […]
[1] Shen, M et al. Quantitative high-throughput phenotypic screening of pediatric cancer cell lines identifies multiple opportunities for drug repurposing. […]

[5] = qHTS of pediatric cancer cell lines to identify multiple opportunities for drug repurposing: Primary screen for OHS-50 cells (AID 1347103); note: nearly all actives have a fitted effect of over 40% in size
Summary of the method: as §3

[6] = qHTS of pediatric cancer cell lines to identify multiple opportunities for drug repurposing: Primary screen for RD cells (AID 1347104); note: nearly all actives have a fitted effect of over 55% in size
Summary of the method: as §1

[7] = qHTS of pediatric cancer cell lines to identify multiple opportunities for drug repurposing: Primary screen for MG 63 (6-TG R) cells (AID 1347105); note: nearly all actives have a fitted effect of over 50% in size
Summary of the method: as §1

[8] = qHTS of pediatric cancer cell lines to identify multiple opportunities for drug repurposing: Primary screen for control Hh wild type fibroblast cells (AID 1347106);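 note: series mostly up to about 46 µM; a drop in luminescence marks cytotoxicity and a rise apparent proliferation; nearly all actives have a fitted effect of over 55% in size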
Summary of the method: as §2

[9] = qHTS of pediatric cancer cell lines to identify multiple opportunities for drug repurposing: Primary screen for Rh30 cells (AID 1347107); note: series mostly up to about 46 µM; nearly all actives have a fitted effect of over 75% in size
Summary of the method: as §2

[10] = qHTS of pediatric cancer cell lines to identify multiple opportunities for drug repurposing: Primary screen for Rh41 cells (AID 1347108);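 note: series mostly up to about 46 µM; luminescence drop marks cytotoxic hits; nearly all actives have a fitted effect of over 70% in size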
Summary of the method: as §1

Measured: outcome

CC(=O)OC(C)OC(=O)C(C)c1ccc(-c2ccccc2)c(F)c1 (stereo not given)
inactive: [1] | [2] | [3] | [4] | [5] | [6] | [7] | [8] | [9] | [10]

CN1Cc2c(N)cccc2C(c2ccccc2)C1 (stereo not given)
inactive: [1] | [2] | [3] | [4] | [5] | [6] | [7] | [8] | [9] | [10]
